# Screening data deposited in PubChem BioAssay by National Center for Advancing Translational Sciences (NCATS).
# A selection: hits, their analogues and other compounds. The true share with any hit is near 5.4%.
# Gal4-VP16 FLuc: inhibits Gal4-VP16 luciferase reporter, ROR gamma counter-screen. AID 2546. Potency, µM (highest dose often 53.6 µM), without a hit: at the top dose activity, negative = inhibition, hits mostly inhibitors. actives 3.5% (n = 310,000). Drosophila S2 Gal4-VP16 UAS-luciferase, luminescence, 20 h;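 note: Gal4-VP16 expression switched on by copper sulfate through the metallothionein promoter; potency is the fitted concentration of half-maximal effect; % is set by controls: 0 for no effect and ±100 for the full control effect; nearly all actives have a fitted effect of over 50% in size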
# Six1-Eya2 blk: Six1/Eya2 interaction inhibition; Q15475+O00167; AlphaScreen GST-Six1/His-Eya2 binding, biochemical; active compounds read low; activity change, % (test concentration not listed); actives 0.56% (n = 360,000); AID 651725; in the data active = activity change below about -65%; inconclusive = mostly about -30% to -63%; note: % is set by controls: 0 for no effect and ±100 for the full control effect
#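 AlphaScreen with GST-Six1 and His-Eya2 (5X mix: 250 nM and 500 nM), glutathione donor and nickel acceptor beads; buffer 50 mM Tris pH 8.0, 300 mM NaCl, 1 mM TCEP; 1 h at 37 C in the dark.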
# CtBP-E1A blk: CtBP/E1A binding inhibition; activity change, % (concentration not given with the values); actives 0.49% (n = 340,000); AlphaScreen GST-E1A/His-CtBP binding, 1536-well; active compounds read low; AID 651724; in the data active = activity change below about -65%; inconclusive = mostly about -30% to -63%; note: % is set by controls: 0 for no effect and ±100 for the full control effect
#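 AlphaScreen with 125 nM GST-E1A and 125 nM His-CtBP (5X stocks) in Tris pH 8.0, 300 mM NaCl, BSA, Tween 20, TCEP. Compounds preincubated 2 h at 37 deg C, then glutathione donor/nickel acceptor beads added for 1 h at 37 deg C in dark.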
# p53 reactivation: re-activators of mutant p53. H1299 p53-A138V BP100-luciferase reporter, luminescence, 24 h. Potency, µM (titrated, usually from 92.2 µM), for inactives: at the top dose activity change, positive = activation, usual class: activators. actives 0.063% (n = 320,000); note: potency is the fitted concentration of half-maximal effect; % of control where 0% means no effect; nearly all actives have a fitted effect of over 45% in size
#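 H1299 (p53-null), stable ts p53-A138V + BP100-Luc; 1000 cells/well, Opti-MEM/10% FBS; cpd 4 pt, 1:5; 24 h, 37 deg C, 5% CO2; detection reagent 10 min RT; luminescence.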
# RORg inh: inhibitors of mouse ROR gamma transcriptional activity; P51450; Drosophila S2 Gal4-RORgamma UAS-luciferase reporter, 20 h; Potency, µM (top dose mostly 53.6 µM), inactives show at the highest dose activity change, negative = inhibition, hits mostly inhibitors; actives 5.4% (n = 310,000); note: potency is the fitted concentration of half-maximal effect; % is set by controls: 0 for no effect and ±100 for the full control effect; nearly all actives have a fitted effect of over 60% in size
# Target sequence (P51450 whole entry, looked up, the tested form may be a part): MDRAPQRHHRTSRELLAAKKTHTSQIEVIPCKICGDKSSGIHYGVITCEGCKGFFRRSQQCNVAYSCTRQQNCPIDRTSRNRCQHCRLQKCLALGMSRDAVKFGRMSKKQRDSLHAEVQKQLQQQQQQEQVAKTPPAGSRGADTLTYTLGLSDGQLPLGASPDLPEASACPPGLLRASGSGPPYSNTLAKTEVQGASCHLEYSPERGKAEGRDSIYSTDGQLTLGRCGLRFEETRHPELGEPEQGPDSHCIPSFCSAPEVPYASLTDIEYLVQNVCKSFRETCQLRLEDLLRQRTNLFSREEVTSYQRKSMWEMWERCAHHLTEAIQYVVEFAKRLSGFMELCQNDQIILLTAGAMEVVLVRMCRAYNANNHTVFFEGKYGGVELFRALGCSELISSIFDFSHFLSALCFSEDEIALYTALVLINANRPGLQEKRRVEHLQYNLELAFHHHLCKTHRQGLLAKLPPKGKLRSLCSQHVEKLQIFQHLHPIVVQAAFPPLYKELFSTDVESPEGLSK
#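 Compounds are pin-transferred onto Drosophila Schneider cells expressing a copper-inducible Gal4–ROR gamma transactivation domain fusion. After 1 hr, copper sulfate is added to 700 uM final; luciferase is read 20 hr later.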
# * hit, by the source's call; ? = inconclusive; . = not tested or not shown; [ ] = dose if it differs, or a comment. Unless noted, calls come from the whole dose curve; as a rule, active = well fitted curve in the direction sought with a large enough effect; inconclusive = small, poorly fitted or top-dose-only effect, or another doubt; inactive = no such curve, though single readings can be large; an effect the other way counts as inactive or inconclusive.
SMILES,Gal4-VP16 FLuc,Six1-Eya2 blk,CtBP-E1A blk,p53 reactivation,RORg inh
Brc1ccc(-c2nn3c(-c4ccccn4)nnc3s2)o1,26%,-77*,-78*,1%,-25%
COc1cccc(NC(=S)N2CCCN(Cc3ccc(F)cc3)C2)c1,?,-10,?,0%,3.5µM*
O=C(N/N=C\c1cn(-c2ccccc2)nc1-c1ccccc1)c1ccc(Br)o1,4µM*,-9,-14,10%,1.4µM*
N#CC1=C(N)Oc2n[nH]c(-c3ccccn3)c2C1c1c(F)cccc1Cl (configuration not stated),8.9µM*,4,-5,5%,3.2µM*
CC(C)NC(=S)N/N=C/c1ccc(N2CCOCC2)cc1,4.5µM*,-8,.,14%,2.8µM*
CC(=O)OCC1O[C@@H](O[C@@H]2C[C@H]3C(C)(C)[C@H](OC(C)=O)CC[C@]3(C)[C@H]3CC[C@]45C[C@]4(CC[C@H]5[C@@H](C)C[C@@H](O)[C@H](O)C(C)(C)O)[C@@]32C)[C@H](O)[C@@H](O)[C@@H]1O (some centres not stated),3.2µM*,.,.,-18%,0.89µM*
C=C(C)C(=O)/C=C/c1ccc(Br)cc1,-16%,.,.,.,38%
COc1ccc(C(=O)N/N=C/c2ccc(OC)c(CSc3ccccn3)c2)cc1,?,-4,0,-6%,?
c1ccc(CNc2c3c(nc4ncnn24)CCCC3)nc1,-1%[0.365 µM],-19,-11,-6%,7.1µM*
Cc1cc(C)cc(NC(=S)NCCc2ccc(S(N)(=O)=O)cc2)c1,?,4,-1,-7%,10µM*
O=C(Cc1cccc2ccccc12)N/N=C/c1ccc2cccc(O)c2n1,?,-1,23,3%,13µM*
Cc1ccc(-c2nnc(SCC(=O)N/N=C/c3ccc(C)s3)n2-c2ccc(C)cc2)cc1,?,4,13,3%,18µM*
CC(Oc1cccc(Cl)c1)C(=O)Nc1ccncc1 (configuration not stated),13µM*,1,.,-3%,?
COc1ccc(C(=O)NC(=S)Nc2ccc(CN3CCOCC3)cc2)cc1OC,-6%,4,.,-5%,?
O=C(Nc1ccc2c(c1)OCCO2)c1cccc(C(=O)Nc2ccc3c(c2)OCCO3)c1,11%,?,?,6%,-13%
Cc1cccc(N/N=C/c2ccccc2O)c1,7%,-12,-8,?,-18%
NC(=O)c1cc(N2C(=O)C=CC2=O)ccc1Cl,7.1µM*,-9,4,-49%,7.1µM*
CCOC(=O)N(C)C[C@@H]1OCc2cnnn2CCCC(=O)N([C@@H](C)CO)C[C@@H]1C,.,8,4,.,.
CNC(=S)NNC(=O)c1cc(-c2cccnc2)nc2ccccc12,16µM*,-1,-1,17%,7.1µM*
Cc1ccc(S(=O)(=O)N2CC3=C(C2)C2CC2(C)C3)cc1 (configuration not stated),.,2,2,.,.
CC(Cl)C(=O)Nc1cc(C(F)(F)F)ccc1N1CCOCC1 (configuration not stated),4%,8,8,3%,10%
O=[N+]([O-])c1ccc(C2Oc3ccccc3C3CC(c4ccccc4)=NN32)s1 (configuration not stated),?,.,.,?,11µM*
CCOC(=O)N=Nc1c2ccccc2c2nc3no[nH]c3nc12,4µM*,-2,-4,2%,0.35µM*
CN1CCc2c(n(CC(O)CN3CCN(CCO)CC3)c3ccccc23)C1=O (configuration not stated),7%,3,0,6%,-10%
CC(C)(C)C1CCC(N2CCN(c3ccccc3)CC2)CC1 (configuration not stated),-11%,-2,.,-5%,11%
SMILES,Gal4-VP16 FLuc,Six1-Eya2 blk,CtBP-E1A blk,p53 reactivation,RORg inh
C/C(CC(=O)Nc1ccccn1)=N\NC(=O)c1ccccc1O,?,-19,-25,?,-26%
CCOc1ccccc1OCCCCCc1c(C)n[nH]c1C,?,-4,-8,-8%,?
CCOC(=O)c1c(C)oc2c1c(C=NCC1CCCO1)c(O)c1ccccc12 (configuration not stated),1%,-8,2,1%,2%
COc1ccc(C(=O)NC2CCCc3c2cnn3-c2ccccc2F)cc1OC (configuration not stated),2.5µM*,-2,0,-4%,?
O=C(COc1ccccc1/C=C1\SC(=S)NC1=O)Nc1ccc(F)cc1,.,-30,-85*,26%,.
COc1cc(/C=C/C(=O)c2cccc([N+](=O)[O-])c2)cc(OC)c1OC,?,-3,-3,-19%,16µM*
CCc1ccc(OCC(=O)Nc2ccc(S(=O)(=O)N3CCOCC3)cc2)cc1,.,2,4,-2%,.
COc1ccc(-n2c(=O)c(-c3cccs3)nc3cnc(N4CCOCC4)nc32)cc1,-13%,.,.,.,11%
Cc1nn(C)c(-c2n[nH]c(=S)n2-c2ccccc2)c1Cl,-8%,-5,4,6%,11µM*
CCCNC(=O)[C@H](Cc1c[nH]c2ccccc12)NC(=O)c1ccccc1Cl,-2%,-11,0,?,14%
Cc1cccnc1N(C(=O)Nc1cccc(Cl)c1)C1=NCC(C)(C)S1,-25%,20,12,13%,11µM*
O=C(O)c1cccc(-c2ccc(/C=N/NC(=O)c3cccnc3)o2)c1,-6%,?,-5,16%,-26%
COc1cc(/C=N/NC(=O)c2ccncc2)cc(OC)c1OC,1%,1,8,.,-4%
COc1ccc(C2=C/C(=C\c3cccc(OC(C)=O)c3)C(=O)O2)cc1,?,3,-12,-8%,7.1µM*
CC(C)C(=O)Nc1nnc(NC(=S)Nc2ccccc2)s1,2.8µM*,0,-4,1%,0.56µM*
NC(=O)C(C1=CCCCC1)c1ccccc1 (configuration not stated),.,3,-3,.,.
Cc1cccc(NC(=O)C2CC(=O)N/C(=N/N=C/c3ccco3)S2)c1 (configuration not stated),3%,1,-10,2%,-31%
O=C(N/N=C/c1cccnc1)c1cc(-c2ccccc2)nc2ccccc12,0%,-8,-7,-5%,0%
O=C(Nc1ccc(S(=O)(=O)Nc2ncccn2)cc1)c1ccc(S(=O)(=O)N2CCCC2)cc1,-5%,9,-16,2%,13µM*
CCOC(=O)C1CCN(C(=O)c2ccc(C)o2)CC1,.,5,-5,?,.
CC(=O)Nc1nc2c(s1)C(=O)NCCC2,7%,-2,0,-1%,-10%
